Test results reported in the supplement of paper PMC8047044.
Where “and” joins values, the source holds several entries; their conditions need not be identical. Equal entries are not always repeated.

Tested on: Neuro-2a
Test: neurite formation score, plate-normalized to DMSO control mean 5.04 (score (0-8 scale)); higher = more or longer neurites
Conditions: 1 µM
Protocol: (§1)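 Neuro-2a mouse neuroblastoma cells in PLL-coated 96-well plates were pre-treated for 1 h in DMEM(+) with each kinase inhibitor at 1 µM, then switched to serum-free DMEM(-) with inhibitor to induce neurite outgrowth and fixed about 2-3 h later. Three blinded observers scored neurite formation from 0 (no neurites) to 8 (long neurites on almost all cells).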

| SMILES | neurite formation score |
| --- | --- |
| O=C1NC(=O)/C(=C/c2ccc3nccc(-c4ccncc4)c3c2)S1 | 4.14 |
| CS(=O)(=O)N1CCN(Cc2cc3nc(-c4cccc5[nH]ncc45)nc(N4CCOCC4)c3s2)CC1 [GDC-0941 dimethanesulfonate] | 2.8 |
| CCN1CCN(c2ccc(Nc3cc(N(C)C(=O)Nc4c(Cl)c(OC)cc(OC)c4Cl)ncn3)cc2)CC1 | 3.8 |
| CC[C@H](Nc1ncnc2[nH]cnc12)c1nc2cccc(F)c2c(=O)n1-c1ccccc1 [CAL-101 (Idelalisib, GS-1101)] | 4.57 |
| CN(c1ncccc1CNc1nc(Nc2ccc3c(c2)CC(=O)N3)ncc1C(F)(F)F)S(C)(=O)=O | 1.57 and 4.24 |
| Cn1cnc2c(F)c(Nc3ccc(Br)cc3F)c(C(=O)NOCCO)cc21 | 3.24 |
| Cc1ccccc1-n1c(Cn2nc(-c3cccc(O)c3)c3c(N)ncnc32)nc2cccc(C)c2c1=O | 4.88 |
| CN(C[C@@H]1COCCO1)S(=O)(=O)Nc1ccc2ccc3ncc(-c4cnn(C)c4)cc3c(=O)c2c1 | 5.29 |
| Cn1sc(=O)n(Cc2ccccc2)c1=O | 2.96 |
| COc1cc(Nc2nc3ccccc3nc2NS(=O)(=O)c2ccc(NC(=O)c3ccc(C)c(OC)c3)cc2)cc(OC)c1 | 4.57 |
| O=C1NC(=O)C(c2cnc3ccccn23)=C1c1cn2c3c(cc(F)cc13)CN(C(=O)N1CCCCC1)CC2 | 3.47 |
| Cc1csc(-c2nnc(Nc3ccc(Oc4ncccc4-c4ccnc(N)n4)cc3)c3ccccc23)c1 | 3.36 |
| O=C1NCCc2[nH]c(-c3ccncc3)cc21 | 5.69 |
| CCC(=O)Nc1cccc(Oc2nc(Nc3ccc(N4CCN(C)CC4)cc3OC)ncc2Cl)c1 | 5.63 |
| Cc1nc(Nc2n[nH]c3c2CN(C(=O)N[C@H](CN(C)C)c2ccccc2)C3(C)C)c2sccc2n1 | 4.02 |
| NC(=O)Nc1sc(-c2ccc(F)cc2)cc1C(N)=O | 4.36 |
| CCCCOc1c(C(=O)c2c(F)cc(C)cc2F)c[nH]c2nncc1-2 | 5.29 |
| N#Cc1c(Oc2ccc(F)c(NC(=O)Cc3cccc(C(F)(F)F)c3)c2)ccc2nc(NC(=O)C3CC3)sc12 | 1.9 |
| CS(=O)(=O)CCNCc1ccc(-c2ccc3ncnc(Nc4ccc(OCc5cccc(F)c5)c(Cl)c4)c3c2)o1 [Lapatinib] | 4.24 |
| NC(=O)c1ccc2nc(-c3ccc(Oc4ccc(Cl)cc4)cc3)[nH]c2c1 | 4.63 |

| SMILES | neurite formation score |
| --- | --- |
| COc1cc2ncnc(Oc3cccc(NC(=O)Nc4cc(C(C)(C)C(F)(F)F)on4)c3)c2cc1OC | 5.24 |
| O=c1cc(-c2cccc3c2Sc2ccccc2S3)oc(N2CCOCC2)c1 | 3.69 |
| CCN(CC)CCCCNc1ncc2cc(-c3cc(OC)cc(OC)c3)c(NC(=O)NC(C)(C)C)nc2n1 | 4.24 |
| COc1cc(OC)c(/C=C/S(=O)(=O)Cc2ccc(OC)c(NCC(=O)O)c2)c(OC)c1 | 0.908 |
| O=C(Nc1ccc2[nH]nc(-c3ccncc3)c2c1)[C@@H]1CCN(CC(=O)N2CCN(c3ccc(-c4ncccn4)cc3)CC2)C1 | 3.8 |
| CC(=O)Nc1nc(C)c(-c2ccc(Cl)c(S(=O)(=O)NCCO)c2)s1 | 4.57 |
| CC(=O)c1c(C)c2cnc(Nc3ccc(N4CCNCC4)cn3)nc2n(C2CCCC2)c1=O | 4.57 |
| COc1cc2c(Nc3ccc(NC(=O)c4ccccc4)cc3)ncnc2cc1OCCCN1CCOCC1 | 3.69 |
| CC(C)n1nc(-c2ccc3oc(N)nc3c2)c2c(N)ncnc21 | 3.96 |
| COc1cc(N2CCOCC2)ccc1Nc1ncc(F)c(Nc2ccccc2NS(C)(=O)=O)n1 | 4.54 |
| COc1cc2nccc(Oc3ccc(NC(=O)Nc4ccc(F)cc4F)c(F)c3)c2cc1OC | 5.24 |
| CO[C@H]1C[C@@H]2CC[C@@H](C)[C@@](O)(O2)C(=O)C(=O)N2CCCC[C@H]2C(=O)O[C@H]([C@H](C)C[C@@H]2CC[C@@H](OC(=O)C(C)(CO)CO)[C@H](OC)C2)CC(=O)[C@H](C)/C=C(\C)[C@@H](O)[C@@H](OC)C(=O)[C@H](C)C[C@H](C)/C=C/C=C/C=C/1C [Temsirolimus] | 4.24 |
| O=C1NC(=O)C(=Cc2ccc(-c3ccc(F)cc3)o2)S1 (stereo in doubt) | 4.54 |
| CN1CCC(COc2cnc(-c3cccc(Cn4nc(-c5cccc(C#N)c5)ccc4=O)c3)nc2)CC1 | 3.69 |
| CCS(=O)(=O)N1CC(CC#N)(n2cc(-c3ncnc4[nH]ccc34)cn2)C1 | 4.02 |
| Cc1cnc(-c2cnc(NCCNc3ccc(C#N)cn3)nc2-c2ccc(Cl)cc2Cl)[nH]1 | 5.29 and 4.57 |
| CCn1nnc2c(N3CCOCC3)nc(-c3ccc(NC(=O)Nc4ccc(C(=O)N5CCN(C)CC5)cc4)cc3)nc21 | 3.14 |
| O=C(/C=C/c1ccc(O)c(O)c1)c1ccc(O)cc1O [Butein] | 5.24 |
| CC[C@@H]1C(=O)N(C)c2cnc(Nc3ccc(C(=O)NC4CCN(C)CC4)cc3OC)nc2N1C1CCCC1 | 5.02 |

Tested on: Neuro-2a
Test: as above
Conditions: 0.1 µM
Protocol: as §1, with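 “at 0.1” for “at 1”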

| SMILES | neurite formation score |
| --- | --- |
| O=C1NC(=O)/C(=C/c2ccc3nccc(-c4ccncc4)c3c2)S1 | 5.42 |
| CS(=O)(=O)N1CCN(Cc2cc3nc(-c4cccc5[nH]ncc45)nc(N4CCOCC4)c3s2)CC1 [GDC-0941 dimethanesulfonate] | 2.09 |
| CCN1CCN(c2ccc(Nc3cc(N(C)C(=O)Nc4c(Cl)c(OC)cc(OC)c4Cl)ncn3)cc2)CC1 | 4.09 |
| CC[C@H](Nc1ncnc2[nH]cnc12)c1nc2cccc(F)c2c(=O)n1-c1ccccc1 [CAL-101 (Idelalisib, GS-1101)] | 4.71 |
| CN(c1ncccc1CNc1nc(Nc2ccc3c(c2)CC(=O)N3)ncc1C(F)(F)F)S(C)(=O)=O | 3.54 and 4.88 |
| Cn1cnc2c(F)c(Nc3ccc(Br)cc3F)c(C(=O)NOCCO)cc21 | 5.38 |
| Cc1ccccc1-n1c(Cn2nc(-c3cccc(O)c3)c3c(N)ncnc32)nc2cccc(C)c2c1=O | 4.75 |
| CN(C[C@@H]1COCCO1)S(=O)(=O)Nc1ccc2ccc3ncc(-c4cnn(C)c4)cc3c(=O)c2c1 | 4.25 |
| Cn1sc(=O)n(Cc2ccccc2)c1=O | 4.25 |
| COc1cc(Nc2nc3ccccc3nc2NS(=O)(=O)c2ccc(NC(=O)c3ccc(C)c(OC)c3)cc2)cc(OC)c1 | 4.21 |
| O=C1NC(=O)C(c2cnc3ccccn23)=C1c1cn2c3c(cc(F)cc13)CN(C(=O)N1CCCCC1)CC2 | -0.576 |
| Cc1csc(-c2nnc(Nc3ccc(Oc4ncccc4-c4ccnc(N)n4)cc3)c3ccccc23)c1 | 4.58 |
| O=C1NCCc2[nH]c(-c3ccncc3)cc21 | 5.92 |
| CCC(=O)Nc1cccc(Oc2nc(Nc3ccc(N4CCN(C)CC4)cc3OC)ncc2Cl)c1 | 4.25 |
| Cc1nc(Nc2n[nH]c3c2CN(C(=O)N[C@H](CN(C)C)c2ccccc2)C3(C)C)c2sccc2n1 | 4.92 |
| NC(=O)Nc1sc(-c2ccc(F)cc2)cc1C(N)=O | 4.58 |
| CCCCOc1c(C(=O)c2c(F)cc(C)cc2F)c[nH]c2nncc1-2 | 4.92 |
| N#Cc1c(Oc2ccc(F)c(NC(=O)Cc3cccc(C(F)(F)F)c3)c2)ccc2nc(NC(=O)C3CC3)sc12 | 4.54 |
| CS(=O)(=O)CCNCc1ccc(-c2ccc3ncnc(Nc4ccc(OCc5cccc(F)c5)c(Cl)c4)c3c2)o1 [Lapatinib] | 4.88 |
| NC(=O)c1ccc2nc(-c3ccc(Oc4ccc(Cl)cc4)cc3)[nH]c2c1 | 5.25 |

| SMILES | neurite formation score |
| --- | --- |
| COc1cc2ncnc(Oc3cccc(NC(=O)Nc4cc(C(C)(C)C(F)(F)F)on4)c3)c2cc1OC | 4.71 |
| O=c1cc(-c2cccc3c2Sc2ccccc2S3)oc(N2CCOCC2)c1 | 1.92 |
| CCN(CC)CCCCNc1ncc2cc(-c3cc(OC)cc(OC)c3)c(NC(=O)NC(C)(C)C)nc2n1 | 5.21 |
| COc1cc(OC)c(/C=C/S(=O)(=O)Cc2ccc(OC)c(NCC(=O)O)c2)c(OC)c1 | 3.04 |
| O=C(Nc1ccc2[nH]nc(-c3ccncc3)c2c1)[C@@H]1CCN(CC(=O)N2CCN(c3ccc(-c4ncccn4)cc3)CC2)C1 | 5.09 |
| CC(=O)Nc1nc(C)c(-c2ccc(Cl)c(S(=O)(=O)NCCO)c2)s1 | 3.88 |
| CC(=O)c1c(C)c2cnc(Nc3ccc(N4CCNCC4)cn3)nc2n(C2CCCC2)c1=O | 4.88 and 4.54 |
| COc1cc2c(Nc3ccc(NC(=O)c4ccccc4)cc3)ncnc2cc1OCCCN1CCOCC1 | 4.58 |
| CC(C)n1nc(-c2ccc3oc(N)nc3c2)c2c(N)ncnc21 | 5.25 |
| COc1cc(N2CCOCC2)ccc1Nc1ncc(F)c(Nc2ccccc2NS(C)(=O)=O)n1 | 4.75 |
| COc1cc2nccc(Oc3ccc(NC(=O)Nc4ccc(F)cc4F)c(F)c3)c2cc1OC | 4.38 |
| CO[C@H]1C[C@@H]2CC[C@@H](C)[C@@](O)(O2)C(=O)C(=O)N2CCCC[C@H]2C(=O)O[C@H]([C@H](C)C[C@@H]2CC[C@@H](OC(=O)C(C)(CO)CO)[C@H](OC)C2)CC(=O)[C@H](C)/C=C(\C)[C@@H](O)[C@@H](OC)C(=O)[C@H](C)C[C@H](C)/C=C/C=C/C=C/1C [Temsirolimus] | 4.21 |
| O=C1NC(=O)C(=Cc2ccc(-c3ccc(F)cc3)o2)S1 (stereo in doubt) | 3.08 |
| CN1CCC(COc2cnc(-c3cccc(Cn4nc(-c5cccc(C#N)c5)ccc4=O)c3)nc2)CC1 | 4.92 |
| CCS(=O)(=O)N1CC(CC#N)(n2cc(-c3ncnc4[nH]ccc34)cn2)C1 | 4.58 |
| Cc1cnc(-c2cnc(NCCNc3ccc(C#N)cn3)nc2-c2ccc(Cl)cc2Cl)[nH]1 | 4.92 and 4.04 |
| CCn1nnc2c(N3CCOCC3)nc(-c3ccc(NC(=O)Nc4ccc(C(=O)N5CCN(C)CC5)cc4)cc3)nc21 | 4.76 |
| O=C(/C=C/c1ccc(O)c(O)c1)c1ccc(O)cc1O [Butein] | 4.38 |
| CC[C@@H]1C(=O)N(C)c2cnc(Nc3ccc(C(=O)NC4CCN(C)CC4)cc3OC)nc2N1C1CCCC1 | 4.58 |
